Source: PubChem BioAssay
KCNQ2 inh – inhibitors of rat KCNQ2 potassium channel. O88943. CHO-K1 KCNQ2, FluxOR thallium flux, 20 min; active compounds read low. B-score at 10 µM. 310,000 tested, 1.1% active;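 active means fluorescence ratio B-score at most minus 3 library SDs, with starting brightness B-score within 2 library SDs, cut at about -5.5 in these data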
KCNQ2 pot – potentiators of rat KCNQ2 potassium channel | O88943 | CHO-K1 KCNQ2, FluxOR thallium flux fluorescence; active compounds read high | B-score at 10 µM | 310,000 tested, 0.54% active;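 active means fluorescence ratio B-score at least 3 SD of library B-scores, with initial fluorescence B-score within 3 of them, cut at about 5.3 in these data; same plate scores as AID 2156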;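 further: B-score of peak minus minimum over baseline fluorescence ratio after K+ and Tl+ stimulus; positive B-score means potentiation of KCNQ2 with more thallium influx and brighter signal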
Kir21 conf inh – confirmation of mouse Kir2.1 potassium channel inhibitors; shares compounds with KCNQ2 pot; Kir2.1-expressing cells, FluxOR thallium flux fluorescence; active compounds read low; Tl flux remaining, % of negative control (active compounds read low), % at 10 µM; 2,300 tested, 41% active;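 active means Primary-screen hit whose thallium flux fell at least 3 control SD below untreated wells in both duplicates, with normal baseline fluorescence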;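 further: 0% = blank wells without stimulus and 100% = stimulated no-compound controls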
HEK293 ctr – alters thallium flux in parental HEK293 cells, Kir2.1 counter-screen | 2,300 tested, 19% active | shares compounds with KCNQ2 pot | FluxOR thallium flux fluorescence; 0% = unstimulated blank wells | FluxOR signal as % of negative control (100 = no effect), % at 10 µM;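 active means dye signal at least 3 control SD above or below untreated wells in both duplicates, raw fluorescence within 3, either direction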;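 further: percent is based on the flux ratio of peak minus minimum fluorescence over baseline F0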
CHO-K1 Tl ctr – parental CHO-K1 activity in KCNQ2 potentiator counter-screen | shares compounds with KCNQ2 pot | parental CHO-K1 cells, FluxOR thallium flux fluorescence; zero = vehicle mean+3SD, 100% = vehicle-minus-blank window | activity increase over 3SD of controls, % at 10 µM | 1,200 tested, 43% active | AID 2282;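 active means signal rise of at least 3 SD above the untreated control mean, in both duplicate wells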;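 further: counter screen of KCNQ2 potentiator hits so any rise reflects channel-independent effects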
KCNQ1 sel pot – selectivity of KCNQ2 potentiators: effect on human KCNQ1; shares compounds with KCNQ2 pot; CHO KCNQ1 stable, FluxOR thallium flux fluorescence; beyond 3SD, as % of vehicle-control signal; activation over 3SD threshold, % at 10 µM; 1,200 tested, 28% active;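 active means fluorescence ratio rise of at least 3 SD of vehicle wells above their mean, in both replicate wells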;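 further: 0% = vehicle mean plus 3 SD and 100% = vehicle minus unstimulated blank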
Target sequence (P51787 whole entry, looked up): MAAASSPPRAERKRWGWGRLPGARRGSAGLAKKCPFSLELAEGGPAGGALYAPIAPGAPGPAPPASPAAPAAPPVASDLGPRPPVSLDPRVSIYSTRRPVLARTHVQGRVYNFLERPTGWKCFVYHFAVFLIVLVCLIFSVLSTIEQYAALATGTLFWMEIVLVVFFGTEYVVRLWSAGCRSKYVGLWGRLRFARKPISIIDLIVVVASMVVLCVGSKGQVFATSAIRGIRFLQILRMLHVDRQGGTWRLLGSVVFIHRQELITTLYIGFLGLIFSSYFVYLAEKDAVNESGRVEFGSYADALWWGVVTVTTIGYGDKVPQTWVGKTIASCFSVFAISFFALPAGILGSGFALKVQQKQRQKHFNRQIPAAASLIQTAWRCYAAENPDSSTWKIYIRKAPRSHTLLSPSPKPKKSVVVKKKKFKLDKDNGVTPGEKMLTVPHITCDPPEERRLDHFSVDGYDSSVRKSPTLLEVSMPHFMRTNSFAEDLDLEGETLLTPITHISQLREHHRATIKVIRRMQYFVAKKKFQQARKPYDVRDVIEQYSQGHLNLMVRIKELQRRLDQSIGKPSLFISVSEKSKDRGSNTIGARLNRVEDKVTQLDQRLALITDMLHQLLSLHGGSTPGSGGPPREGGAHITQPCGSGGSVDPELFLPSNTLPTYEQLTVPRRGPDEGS
KCNQ2 pot conf – confirmation of rat KCNQ2 potassium channel potentiators. shares compounds with KCNQ2 pot. CHO-KCNQ2 cells, FluxOR thallium flux fluorescence. potentiation, less the hit threshold, % at 10 µM. 1,200 tested, 68% active;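 active means fluorescence ratio rising 3 SD or more over the vehicle control mean in both replicates, plus primary screen hit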;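 further: peak minus minimum thallium fluorescence divided by baseline after K/Tl stimulus; 0% = vehicle mean plus 3 SD and 100% = vehicle minus unstimulated blank difference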
Kir2-1 sel – mouse Kir2.1 off-target activity of KCNQ2 potentiators | shares compounds with KCNQ2 pot | HEK293 Kir2.1, FluxOR thallium flux fluorescence | activity over 3SD threshold, % at 10 µM | 1,200 tested, 2% active | AID 2345;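 active means fluorescence ratio rise of at least 3 SD above the vehicle-control mean, seen in both replicates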;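 further: 0% = vehicle mean plus 3 SD and 100% = vehicle minus no-stimulus blank window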
KCNQ2 W236L pot – potentiates the retigabine-insensitive rat KCNQ2 W236L mutant channel; shares compounds with KCNQ2 pot; CHO KCNQ2-W236L, automated patch clamp current; current increase over 3SD of negative controls (%), active compounds read high, % at 25 µM; 940 tested, 10% active;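 active means current increase at least 3 SD of the untreated controls above them in both duplicate recordings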
Numbers without * were called inactive; i = inactive; . = no result given; + = active, no number. Rows were chosen to be rich in hits. Some 1.6% of all compounds tested hit in one or more screens of this group.

SMILES	KCNQ2 inh	KCNQ2 pot	Kir21 conf inh	HEK293 ctr	others
COc1cc(NS(=O)(=O)c2c(C(=O)N3CCOCC3)c(C)n(C)c2C)cc(OC)c1OC	i	.	.	.
CCn1ncc(/C=N/NC(=O)c2ccc3c(c2)OCO3)c1C	i	.	.	.
O=C(N/N=C/c1ccco1)c1cc(-c2ccc3ccccc3c2)n[nH]1	i	9.2*	i	i	CHO-K1 Tl ctr=54*;KCNQ1 sel pot=-13;KCNQ2 pot conf=32*;Kir2-1 sel=-27;KCNQ2 W236L pot=i
CCOC(=O)C(=CNc1ccc(NC2=NCC(C)(C)S2)cc1)C(=O)OCC	i	.	58%*	i
CCCCC(=O)Nc1ccccc1Oc1ccccc1	i	9*	.	.	CHO-K1 Tl ctr=-10;KCNQ1 sel pot=-17;KCNQ2 pot conf=19*;Kir2-1 sel=-81;KCNQ2 W236L pot=i
CN(C)c1ccc(NC(=O)CCCc2ccccc2)cc1	i	5.5*	i	i	CHO-K1 Tl ctr=13*;KCNQ1 sel pot=-16;KCNQ2 pot conf=-15;Kir2-1 sel=-33;KCNQ2 W236L pot=i
CC(C)CCN(C(=O)C1CSC2(C)CCC(=O)N12)c1c(N)n(Cc2ccccc2)c(=O)[nH]c1=O (stereo not drawn)	i	.	.	.
Cc1ccc(Cc2c[nH]c(=S)s2)cc1	i	7.9*	i	386%*	CHO-K1 Tl ctr=-3;KCNQ1 sel pot=-10;KCNQ2 pot conf=63*;Kir2-1 sel=-18;KCNQ2 W236L pot=i
O=C(Nc1ccccc1)Nc1ncc([N+](=O)[O-])s1	i	7.8*	i	i	CHO-K1 Tl ctr=-23;KCNQ1 sel pot=90*;KCNQ2 pot conf=15*;Kir2-1 sel=-67;KCNQ2 W236L pot=i
COc1ccc(CN(C)CC(O)COC(c2ccccc2)c2ccccc2)c(OC)c1OC (stereo not drawn)	i	.	54%*	i
CCOC(=O)CNC(=O)N(CCOC)CC1CCCN(C2Cc3ccccc3C2)C1 (stereo not drawn)	i	0.66	.	.
Cc1ccc(-c2cn(S(=O)(=O)c3cccc4nsnc34)nc2N)cc1	i	2.7	.	.
CC(C)Oc1ccccc1C1NC(=O)CCC1[N+](=O)[O-] (stereo not drawn)	i	.	.	.
COC(=O)CN1C(=O)Nc2ccc(Br)cc2C1c1ccccc1Cl (stereo not drawn)	i	15*	i	i	CHO-K1 Tl ctr=-14;KCNQ1 sel pot=+;KCNQ2 pot conf=38*;Kir2-1 sel=-37;KCNQ2 W236L pot=6.9%*
COC(=O)C1=CN(c2ccc(F)cc2)C=C(C(=O)OC)C1c1ccc([N+](=O)[O-])cc1	i	.	.	.
CCc1ccccc1Nc1nc(N)nc(COC(=O)c2cccn2C)n1	i	0.01	.	.
Cc1ccc(Nc2cc(C)nn2-c2nc(C)cc(=O)[nH]2)cc1	i	17*	i	269%*	CHO-K1 Tl ctr=60*;KCNQ1 sel pot=45*;KCNQ2 pot conf=42*;Kir2-1 sel=-30;KCNQ2 W236L pot=i
Oc1c(Br)cc(Cl)cc1C=Nc1ccc(N2CCOCC2)cc1	i	11*	i	i	CHO-K1 Tl ctr=-1;KCNQ1 sel pot=0.5*;KCNQ2 pot conf=7.7*;Kir2-1 sel=-27;KCNQ2 W236L pot=i
Cc1ccc(/C=C/C(=O)NC(C)c2ccccc2)cc1 (stereo not drawn)	i	3.8	.	.
Cc1cccc(C(C)C)c1NC(=O)COC(=O)CN1C(=O)C2CC=CCC2C1=O (stereo not drawn)	i	.	.	.
CCN(CC)C(=O)CC(c1ccccc1)c1ccco1 (stereo not drawn)	i	.	.	.
O=C(CCCN1C(=O)C(c2ccccc2)Oc2cccnc21)Nc1cccc(F)c1 (stereo not drawn)	i	0.19	.	.
N=c1n(CCN2CCCCC2)c2ccccc2n1CC(O)COc1ccccc1 (stereo not drawn)	i	.	.	.
CC(C)CN(Cc1c(O)ccc2ccccc12)CC(C)C	i	6.5*	i	i	CHO-K1 Tl ctr=-13;KCNQ1 sel pot=-12;KCNQ2 pot conf=-29;Kir2-1 sel=-41
CC(C)(C)C(=O)Nc1ccccc1C(=O)NCc1cccnc1	i	0.58	.	.
SMILES	KCNQ2 inh	KCNQ2 pot	Kir21 conf inh	HEK293 ctr	others
COc1ccc(-c2oc3ccccc3c(=O)c2OCC(=O)O)cc1	i	0.85	.	.
Cc1cc(C)c(NC(=O)/C=C\C(=O)O)c(Cl)c1	i	.	.	.
Cc1cc(C(=O)Nc2ccccc2C)c2ccccc2n1	i	.	.	.
COc1ccc([C@@H](C)NC(=O)c2ccc3oc(C(C)C)nc3c2)cc1	i	.	.	.
O=c1[nH]c(C(Cl)(Cl)Cl)nc2ccc3ccccc3c12	i	6.6*	i	174%*	CHO-K1 Tl ctr=-18;KCNQ1 sel pot=38*;KCNQ2 pot conf=5.6*;Kir2-1 sel=-19;KCNQ2 W236L pot=i
Cc1cc(C)c(OCCCNCc2ccccc2)c(Br)c1	i	.	12%*	i
Cc1cc(=O)nc2c3ccccc3n(CC(=O)NCCC3=CCCCC3)n12	i	.	.	.
COc1ccccc1NS(=O)(=O)c1ccc(-c2cnc(C3CC3)o2)cc1	i	.	.	.
CN(C)C(CNC(=O)c1ccc(C(=O)c2ccccc2)cc1)c1ccccc1 (stereo not drawn)	i	.	.	.
O=C(CN1CCN(Cc2ccc(Cl)cc2)CC1)N1CCc2ccccc21	i	0.49	35%*	i
CCc1cc2c(SCc3nc4sc(C(C)=O)c(C)c4c(=O)[nH]3)ncnc2s1	i	1.9	.	.
Cc1ccc(-c2csc(N3C(=N)SCC3=O)n2)cc1	i	0.11	.	.
CCOC(=O)N1CCc2c(sc3c2c(=O)n(Cc2ccccc2)c(=O)n3CC(=O)NCC2CCCO2)C1 (stereo not drawn)	i	0.43	.	.
Cc1cccc(NC(=O)CCNC(=O)c2ccc(Br)cc2)c1	i	0.56	.	.
CCCCOc1ccc(Br)cc1/C(C)=N/NC1=NCCN1	i	.	i	i
Cc1ccc(C(C)NC(=O)C2CCCC2)cc1C (stereo not drawn)	i	17*	i	i	CHO-K1 Tl ctr=-1;KCNQ1 sel pot=-68;KCNQ2 pot conf=55*;Kir2-1 sel=-36;KCNQ2 W236L pot=i
CCOC(=S)NC(=O)c1sc2ccccc2c1Cl	i	21*	i	356%*	CHO-K1 Tl ctr=-2;KCNQ1 sel pot=-6;KCNQ2 pot conf=62*;Kir2-1 sel=-37;KCNQ2 W236L pot=i
Cc1ccc(C(=O)N(Cc2cccnc2)Cc2cc3cc(C)ccc3n3nnnc23)cc1	i	0.6	.	.
CCN(c1ccccc1)S(=O)(=O)c1ccc2ccccc2c1	i	.	.	.
COc1ccc(OC)c(NC(=O)C(C)N2c3cccc4cccc(c34)S2(=O)=O)c1 (stereo not drawn)	i	0.46	.	.
O=c1[nH]cc(N=Cc2cc(Cl)cc(Cl)c2O)c(=O)[nH]1	i	8.3*	i	i	CHO-K1 Tl ctr=15*;KCNQ1 sel pot=18*;KCNQ2 pot conf=24*;Kir2-1 sel=-12;KCNQ2 W236L pot=i
Cc1ccc(NC(=S)N2CCC(NC(=O)c3ccc(C)cc3)CC2)cc1	i	.	.	.
COCCn1c(=S)[nH]c2sc3c(c2c1=O)CCCC3	i	10*	i	326%*	CHO-K1 Tl ctr=-24;KCNQ1 sel pot=35*;KCNQ2 pot conf=34*;Kir2-1 sel=-8;KCNQ2 W236L pot=i
O=C(NC(=S)Nc1ccc(N2CCCCC2)c(Cl)c1)c1cccs1	i	6.6*	i	i	CHO-K1 Tl ctr=9.4*;KCNQ1 sel pot=11*;KCNQ2 pot conf=1.0*;Kir2-1 sel=-26;KCNQ2 W236L pot=i
CC(C)c1nc(SCC(=O)N2CCCC2)c2c(=O)n(C)c(=O)n(C)c2n1	i	3.8	.	.
